According to the supplement of paper PMC12645437, “Orthogonal IMiD-Degron Pairs Induce Selective Protein Degradation in Cells” (ACS Chemical Biology, 2025):
The full ranking holds about 8,300 sequences; the median of “log2 fold change of degron read counts, EGFP-low vs EGFP+ sorted cells (limma voom), compound-induced degradation” is about -1.1, and the highest 2% start at about 3.2. The entries come from a sample that favours the highest values as a whole.

T1: CRBN, Q96SW2
T1 chain: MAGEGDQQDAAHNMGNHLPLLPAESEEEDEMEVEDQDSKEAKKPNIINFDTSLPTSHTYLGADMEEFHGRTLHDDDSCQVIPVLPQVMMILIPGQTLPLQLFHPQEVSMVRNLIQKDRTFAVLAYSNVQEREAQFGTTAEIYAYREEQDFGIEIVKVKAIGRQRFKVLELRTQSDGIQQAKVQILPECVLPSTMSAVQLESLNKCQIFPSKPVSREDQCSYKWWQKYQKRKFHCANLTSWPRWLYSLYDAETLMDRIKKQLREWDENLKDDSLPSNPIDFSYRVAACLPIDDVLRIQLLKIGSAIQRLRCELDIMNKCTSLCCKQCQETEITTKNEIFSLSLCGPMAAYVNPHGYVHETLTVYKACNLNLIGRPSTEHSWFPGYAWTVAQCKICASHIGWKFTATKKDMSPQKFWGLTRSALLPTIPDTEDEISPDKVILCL


Biological target: T1, CRBN, Q96SW2
Assay: log2 fold change of degron read counts, EGFP-low vs EGFP+ sorted cells (limma voom), compound-induced degradation; higher = more compound-induced degradation of the degron-EGFP fusion; degrons are variants of IKZF1/3 zinc finger 2; compound dose not given here
Conditions: Jurkat, 18 h
[1] = compound: compound 19 (5-tert-butyl-thalidomide)
[2] = compound: compound 22 (5-morpholino-thalidomide)
[3] = compound: compound 33 (diphenyl IMiD analogue)
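Note: pooled lentiviral library of zinc finger degron-EGFP fusions in mCherry-positive Jurkat cells, FACS-sorted after compound exposure, with degron abundance counted by next-generation sequencing.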

Sequence | log2 fold change of degron read counts [1] | log2 fold change of degron read counts [2] | log2 fold change of degron read counts [3] | log2 fold change of degron read counts (compound: thalidomide)
FKCSVCGHMFTQKGNLLRHIKL [46F_47K_49S_50V_52G_53H_54M_55F_67L_, Q9UKT9] | -3.17 | -3 | -3.02 | -2.7
LICNQCGFDCTQKGNLLRHIKL [46L_47I_49N_50Q_52G_53F_54D_55C_67L_, Q9UKT9] | -3.41 | -3.2 | -2.9 | -2.97
FYCDICGAMFTQKGNLLRHIKL [46F_47Y_49D_50I_52G_53A_54M_55F_67L_, Q9UKT9] | 2.46 | 1.99 | 0.476 | -1.55
FRCNQCGHNFTQKGNLLRHIKL [46F_47R_49N_50Q_52G_53H_54N_55F_67L_, Q9UKT9] | -2.02 | -3.14 | -2.79 | -2.26
FRCPVCGAPFTQKGNLLRHIKL [46F_47R_49P_50V_52G_53A_54P_55F_67L_, Q9UKT9] | 3.29 | 3.62 | 3.27 | 3.51
FFCNVCGAPFTQKGNLLRHIKL [46F_47F_49N_50V_52G_53A_54P_55F_67L_, Q9UKT9] | 2.8 | 1.44 | 0.47 | -0.472
FLCNVCGAPFTQKGNLLRHIKL [46F_47L_49N_50V_52G_53A_54P_55F_67L_, Q9UKT9] | -0.289 | 0.405 | 1.47 | 1.32
FVCDVCGAPFTQKGNLLRHIKL [46F_47V_49D_50V_52G_53A_54P_55F_67L_, Q9UKT9] | -0.0613 | 2.93 | 1.05 | 2.09
FGCDVCGAPFTQKGNLLRHIKL [46F_47G_49D_50V_52G_53A_54P_55F_67L_, Q9UKT9] | -1.15 | -2.27 | -2.07 | -2.21
FRCNVCGAPFTQKGNLLRHIKL [46F_47R_49N_50V_52G_53A_54P_55F_67L_, Q9UKT9] | 2.26 | 2.96 | 2.94 | 2.77
FQCNVCGAPFTQKGNLLRHIKL [46F_47Q_49N_50V_52G_53A_54P_55F_67L_, Q9UKT9] | 0.618 | 2.01 | 0.742 | 2.69
FQCPVCGAPFTQKGNLLRHIKL [46F_47Q_49P_50V_52G_53A_54P_55F_67L_, Q9UKT9] | 3.11 | 3.34 | 2.34 | 3.87
FFCPVCGAPFTQKGNLLRHIKL [46F_47F_49P_50V_52G_53A_54P_55F_67L_, Q9UKT9] | 3.53 | 2.84 | 2.23 | 1.5
FFCDVCGAPFTQKGNLLRHIKL [46F_47F_49D_50V_52G_53A_54P_55F_67L_, Q9UKT9] | 2.96 | 1.95 | 0.307 | -0.766
FRCDVCGAPFTQKGNLLRHIKL [46F_47R_49D_50V_52G_53A_54P_55F_67L_, Q9UKT9] | 2.07 | 3.3 | 3.21 | 2.88
FQCDVCGAPFTQKGNLLRHIKL [46F_47Q_49D_50V_52G_53A_54P_55F_67L_, Q9UKT9] | 0.996 | 2.11 | -0.0653 | 2.48
FNCEICGALFTQKGNLLRHIKL [46F_47N_49E_50I_52G_53A_54L_55F_67L_, Q9UKT9] | 0.13 | -1.53 | -0.743 | -1.13
FDCEICGAYFTQKGNLLRHIKL [46F_47D_49E_50I_52G_53A_54Y_55F_67L_, Q9UKT9] | -0.0199 | -1.26 | -0.229 | -0.2

Sequence | log2 fold change of degron read counts [1] | log2 fold change of degron read counts [2] | log2 fold change of degron read counts [3] | log2 fold change of degron read counts (compound: thalidomide)
FTCNICGAMFTQKGNLLRHIKL [46F_47T_49N_50I_52G_53A_54M_55F_67L_, Q9UKT9] | -1.09 | -0.0854 | 0.875 | 0.88
FDCNQCGHNFTQKGNLLRHIKL [46F_47D_49N_50Q_52G_53H_54N_55F_67L_, Q9UKT9] | -2.11 | -2.61 | -2.32 | -2.04
FFCNQCGRDFTQKGNLLRHIKL [46F_47F_49N_50Q_52G_53R_54D_55F_67L_, Q9UKT9] | -2.83 | -3.38 | -3.07 | -2.85
FGCNQCGHIFTQKGNLLRHIKL [46F_47G_49N_50Q_52G_53H_54I_55F_67L_, Q9UKT9] | -1.45 | -1.99 | -2.4 | -1.44
FVCPQCGASFTQKGNLLRHIKL [46F_47V_49P_50Q_52G_53A_54S_55F_67L_, Q9UKT9] | -1.71 | 0.559 | 0.703 | 1.25
FMCEICGANFTQKGNLLRHIKL [46F_47M_49E_50I_52G_53A_54N_55F_67L_, Q9UKT9] | -0.123 | 0.396 | 2.76 | 1.56
LCCNQCGFFCTQKGNLLRHIKL [46L_47C_49N_50Q_52G_53F_54F_55C_67L_, Q9UKT9] | -1.18 | -1.17 | -1.27 | -0.874
FICDVCGAPFTQKGNLLRHIKL [46F_47I_49D_50V_52G_53A_54P_55F_67L_, Q9UKT9] | -0.148 | 3.08 | 1.53 | 1.67
FSCPVCGAPFTQKGNLLRHIKL [46F_47S_49P_50V_52G_53A_54P_55F_67L_, Q9UKT9] | 3.04 | 2.37 | 1.65 | 2.12
FCCPVCGAPFTQKGNLLRHIKL [46F_47C_49P_50V_52G_53A_54P_55F_67L_, Q9UKT9] | 3.13 | 2.6 | 1.7 | 2.1
FACPVCGAPFTQKGNLLRHIKL [46F_47A_49P_50V_52G_53A_54P_55F_67L_, Q9UKT9] | 3.58 | 2.58 | 1.07 | 2.23
FGCPVCGAPFTQKGNLLRHIKL [46F_47G_49P_50V_52G_53A_54P_55F_67L_, Q9UKT9] | 3.34 | 1.9 | 1.27 | 0.43
FICPVCGAPFTQKGNLLRHIKL [46F_47I_49P_50V_52G_53A_54P_55F_67L_, Q9UKT9] | 1.18 | 3.94 | 2.58 | 3.08
FLCPVCGAPFTQKGNLLRHIKL [46F_47L_49P_50V_52G_53A_54P_55F_67L_, Q9UKT9] | 1.29 | 2.67 | 2.93 | 3.41
FDCPVCGAPFTQKGNLLRHIKL [46F_47D_49P_50V_52G_53A_54P_55F_67L_, Q9UKT9] | 2.39 | 0.488 | 0.886 | 1.55
FICNVCGAPFTQKGNLLRHIKL [46F_47I_49N_50V_52G_53A_54P_55F_67L_, Q9UKT9] | -0.34 | 2.49 | 1.6 | 2.07
FKCPVCGAPFTQKGNLLRHIKL [46F_47K_49P_50V_52G_53A_54P_55F_67L_, Q9UKT9] | 2.06 | 1.94 | 0.0815 | 2.39
FGCNVCGAPFTQKGNLLRHIKL [46F_47G_49N_50V_52G_53A_54P_55F_67L_, Q9UKT9] | -0.996 | -1.44 | -1.2 | -1.32
